# Results taken from PubChem BioAssay (Tox21).
# “And” between values parts separate entries of the source, which are not always exact repeats. Identical values can stand only once. Results filed as inconclusive are left out. Entries that show only a call come without a potency. Some structures have more than one record in an assay (separate samples or runs), and their calls can disagree. The source made the active and inactive calls. Unless noted, calls follow the shape of the dose curve; as a rule, active = well fitted curve in the direction sought with a large enough effect in the repeat runs; inconclusive = weak or mixed curves; inactive = no such curve, though single readings can be large; an effect the other way counts as inactive or inconclusive. Starred links: 1 amine or outer side, 2 acyl side, 3 side chain; linkers in the order of their positions; H or OH if unused. Positions of bridges follow the written chain, without caps; N, C: chain ends. Non-standard residues stand in square brackets, D forms with d. Residues, ends and D or L forms follow the SMILES beside them. Chains are numbered I, II in the order given. Actinocin(9to1) = Cc1c2oc3c(C)ccc(C(=O)[*:1])c3nc-2c(C(=O)[*:2])c(N)c1=O; NMeV = CN[C@H](C(=O)O)C(C)C; Sar = CNCC(=O)O
# How the values were obtained:
# [1] = qHTS assay to identify small molecule agonists of H2AX (AID 1224845; active = well fitted activation curve with a large enough effect in the signal ratio in the repeat runs, not every such curve was filed as active; the % refers to the signal ratio; also: potency is read from the fitted curve at half-maximal effect)
# Outline: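 Wild-type CHO-K1 cells, plated overnight, exposed 3hr at 37C to 15 concentrations (0.76% DMSO final). Lysed, then HTRF anti-pH2AX (S139) cryptate and anti-H2AX-d2 antibodies, 24 hr room temperature; 665/620 nm emission read.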
# [2] = qHTS assay to identify small molecule agonists of H2AX - cell viability counter screen (AID 1224847; calls by dose curve; also: nearly all actives have a fitted effect of over 30% in size; also: potency is read from the fitted curve at half-maximal effect)
# Outline: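 CHO-K1 cells plated overnight at 37C, then exposed 3 h at 37C to compounds at 15 concentrations (0.76% DMSO final). Viability by CellTiter-Glo luminescence after 30 min at room temperature.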
# [3] = qHTS RealTime-Glo MT Cell Viability Assay in HepG2 cells - 24 hour (AID 1224867); also: nearly all actives have a fitted effect of over 50% in size; also: potency is read from the fitted curve at half-maximal effect
# Outline: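 qHTS, HepG2, 600 cells/well, RealTime-Glo (NanoLuc + prosubstrate) added with cells; 5 h preincubation; DMSO compound addition; 37 C; luminescence at 0/8/16/24/32/40 h.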
# [4] = A CellTox Green Cytotoxicity Assay to monitor cytotoxicity in HEK293 cells - 0 hour (AID 1224869); also: nearly all actives have a fitted effect of over 50% in size; also: potency is read from the fitted curve at half-maximal effect
# Outline: (§1)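 Real-time, in one plate: 600 HEK293 cells/well with dead-cell DNA dye, pinned compound after 5 h, 37 C incubation over 40 h; viable cells give no appreciable fluorescence.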
# [5] = qHTS RealTime-Glo MT Cell Viability Assay in HepG2 cells - 40 hour (AID 1224870); also: nearly all actives have a fitted effect of over 50% in size; also: potency is read from the fitted curve at half-maximal effect
# Outline: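 HepG2 cells (600/well) mixed with RealTime-Glo MT reagent, settled 5 h at 37 C/5% CO2 before compound addition. Nonlytic NanoLuc luminescence from viable-cell prosubstrate reduction read repeatedly during 40 h treatment at 37 C.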
# [6] = A CellTox Green Cytotoxicity Assay to monitor cytotoxicity in HEK293 cells - 40 hour (AID 1224871); also: nearly all actives have a fitted effect of over 45% in size; also: potency is read from the fitted curve at half-maximal effect
# Outline: as §1
# [7] = qHTS RealTime-Glo MT Cell Viability Assay in HEK293 cells - 32 hour (AID 1224868); also: nearly all actives have a fitted effect of over 50% in size; also: potency is read from the fitted curve at half-maximal effect
# Outline: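 Assay medium contained NanoLuc luciferase plus cell-permeant prosubstrate, added with HEK293 cells at 600 cells/well. After 5 h at 37 C/5% CO2 compounds were added; plates stayed at 37 C for 40 h with serial luminescence reads.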
# [8] = qHTS assay to identify small molecule agonists of the hypoxia (HIF-1) signaling pathway (AID 1224846; active = well fitted activation curve with a large enough effect in the signal ratio in the repeat runs, not every such curve was filed as active; the % refers to the signal ratio)
# Outline: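 ME-180 HRE-bla reporter cells; compounds in DMSO, 17 h at 37C; read-out beta-lactamase via CCF4-AM FRET.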
# [9] = qHTS assay to identify small molecule antagonists of the estrogen related receptor (ERR) signaling pathway from Tox21 library (AID 1224848); also: nearly all actives have a fitted effect of over 50% in size; also: potency is read from the fitted curve at half-maximal effect
# Outline: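 Compounds dissolved in DMSO are pin-transferred onto ERR reporter cells (2,000 per well) that have settled for 6 h at 37 C. Plates then incubate 18 h at 37 C before ONE-Glo luciferase reagent and a luminescence read 30 min later.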
# [10] = qHTS assay to identify small molecule agonists of the estrogen related receptor (ERR) signaling pathway from Tox21 library (AID 1224849; calls by dose curve; also: nearly all actives have a fitted effect of over 15% in size); settings: ERR reporter cell line, ONE-Glo luciferase, 18 h
# Outline: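 Luciferase activity in ERR pathway reporter cells served as the agonist readout; exposure lasted 18 h at 37 C, with ONE-Glo detection after 30 min at room temperature.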
SMILES,Potency [1],Potency [2],Potency [3],Potency [4],Potency [5],Potency [6],Potency [7],Potency [8],Potency [9],"activity change, positive = activation ([10]; at 92.4 µM (top of the series))","activity change, positive = activation ([10]; at 42.5 µM (top of the series))"
CCCNC(C)C(=O)Nc1ccccc1C (stereo not given),inactive,inactive,inactive,inactive,inactive,inactive,–,–,–,–,–
Oc1ccc(Cl)cc1Cc1cc(Cl)ccc1O,inactive,51.4 µM (active) and 31.8 µM (active),–,inactive,49.9 µM (active),inactive,19.8 µM (active) and 49 µM (active),–,–,–,–
Nc1ccc(O)cc1,–,inactive,inactive,inactive,inactive,25.5 µM (active) and inactive,32.1 µM (active) and inactive,inactive,22.5 µM (active) and inactive,-66.4% (inactive),–
CCCCC(CC)COC(=O)CC(C(=O)OCC(CC)CCCC)S(=O)(=O)O (stereo not given),inactive,86.4 µM (active) and 80 µM (active),inactive,inactive,inactive,24.5 µM (active),–,–,–,–,–
O=Nc1ccc(Nc2ccccc2)cc1,–,50.8 µM (active),–,inactive,–,5.53 µM (active) and 6.92 µM (active),–,–,inactive,-76% (active),–
Nc1cc(Cl)c(-c2cc(Cl)c(N)cc2Cl)cc1Cl,–,101 µM (active) and 113 µM (active),–,inactive,inactive,inactive,6.91 µM (active) and 1.74 µM (active),–,54.4 µM (active) and 61.1 µM (active),-76.8% (inactive) and -62.3% (inactive),–
O=C1OC2(c3ccc(O)cc3Oc3cc(O)ccc32)c2ccccc21,inactive,inactive,inactive,1.74 µM (active) and 848 nM (active),inactive,692 nM (active) and 1.2 µM (active),–,–,–,–,–
O=C(Nc1ccccc1SSc1ccccc1NC(=O)c1ccccc1)c1ccccc1,18 µM (active),–,inactive and 49 µM (active),inactive,inactive,–,–,–,24.5 µM (active) and 43.3 µM (active),-71.7% (inactive) and -62.7% (inactive),–
Nc1nc2ccccc2[nH]1,inactive,inactive,inactive,inactive,inactive,inactive,inactive,–,–,–,–
CCN(CC)C(=S)SSC(=S)N(CC)CC,–,inactive,436 nM (active) and 398 nM (active) and inactive,inactive,0.1 µM (active),155 nM (active) and 5.62 µM (active) and 84.9 nM (active),–,–,243 nM (active) and 55.8 nM (active) and 298 nM (active),-75.7% (inactive) and -76.4% (inactive),-68.2% (inactive)
CCn1c2ccccc2c2cc(N)ccc21,–,inactive,inactive,inactive,inactive,inactive,inactive,–,34 µM (active),-48% (inactive) and -30.3% (inactive) and -32.3% (inactive),–
CNCCC(Oc1ccc(C(F)(F)F)cc1)c1ccccc1 (stereo not given),–,112 µM (active) and 49.2 µM (active),–,inactive,–,–,–,–,–,–,–
Cc1scc2c1N(C(=O)CN1CCN(C)CC1)c1ccccc1NC2=O,inactive,inactive,inactive,inactive,inactive,inactive,–,–,–,–,–
Nc1ccc2cc3ccccc3cc2c1,inactive,inactive,inactive,inactive,inactive,inactive,–,–,–,–,–
CC(N)=O,inactive,inactive,inactive,inactive,inactive,inactive,inactive,–,–,–,–
Cc1cc(C2(c3cc(C)c(O)cc3C)OS(=O)(=O)c3ccccc32)c(C)cc1O,–,inactive,–,inactive,inactive,inactive,–,inactive,61.1 µM (active) and inactive,-48.1% (inactive) and -15.2% (inactive),–
CCCCCCCCCCCC[N+](C)(C)C,inactive,113 µM (active) and inactive,–,inactive,48.9 µM (active) and 49 µM (active) and 43.6 µM (active),54.8 µM (active) and 17.4 µM (active) and 54.9 µM (active),6.15 µM (active) and 3.47 µM (active),–,–,–,–
CCN(CC)CCOc1ccc(/C(=C(\Cl)c2ccccc2)c2ccccc2)cc1,–,81.7 µM (active),28.1 µM (active) and 23.9 µM (active),inactive,17.7 µM (active) and 23.9 µM (active),19.9 µM (active) and 23.9 µM (active),14.1 µM (active) and 19 µM (active),–,–,–,–
"Cc1c2oc3c(C)ccc(C(=O)N[C@@H]4C(=O)N[C@H](C(C)C)C(=O)N5CCC[C@H]5C(=O)N(C)CC(=O)N(C)[C@@H](C(C)C)C(=O)O[C@@H]4C)c3nc-2c(C(=O)N[C@@H]2C(=O)N[C@H](C(C)C)C(=O)N3CCC[C@H]3C(=O)N(C)CC(=O)N(C)[C@@H](C(C)C)C(=O)O[C@@H]2C)c(N)c1=O (I: T[dV]P[Sar][NMeV] / II: T[dV]P[Sar][NMeV]; ester I:1-I:C, II:1-II:C; linker I:N-II:N via Actinocin(9to1))",1.1 µM (active),inactive,8.47 µM (active) and 2.68 µM (active),inactive,–,inactive,12 nM (active) and 21.3 nM (active),–,–,–,–
CCCCCCCCCCCCCC[P+](CCCC)(CCCC)CCCC,–,3.99 µM (active) and 31.8 µM (active),21.8 µM (active) and 13.8 µM (active),inactive,21.8 µM (active) and 11 µM (active),13.7 µM (active) and 17.4 µM (active),173 nM (active) and 219 nM (active),–,–,–,–
CC1COc2c(N3CCN(C)CC3)c(F)cc3c(=O)c(C(=O)O)cn1c23 (stereo not given),inactive,inactive,–,inactive,–,inactive,–,–,–,–,–
CN(C)c1ccc2nc3ccc(=[N+](C)C)cc-3sc2c1,–,21.7 µM (active) and 45 µM (active) and 43.8 µM (active),16.7 µM (active) and 12.3 µM (active) and 19 µM (active),inactive,21 µM (active) and 12.3 µM (active) and 23.9 µM (active),inactive,1.87 µM (active) and 1.74 µM (active) and 2.68 µM (active),–,739 nM (active) and 433 nM (active) and 473 nM (active),-71.3% (inactive),-59.7% (inactive) and -55.3% (inactive)
COc1ccc(CCN2CCC(Nc3nc4ccccc4n3Cc3ccc(F)cc3)CC2)cc1,–,32.6 µM (active),17.8 µM (active) and 13.4 µM (active),inactive,15.8 µM (active) and 10.7 µM (active),11.2 µM (active) and 23.9 µM (active),6.3 µM (active) and 15.1 µM (active),–,12.5 µM (active) and 26.6 µM (active),-76.4% (inactive),-69.8% (inactive)
CCCOC(=O)c1cc(O)c(O)c(O)c1,–,inactive,inactive,inactive,inactive,inactive,38.9 µM (active),inactive,48.3 µM (active) and 54.5 µM (active),-50.8% (inactive) and -46.2% (inactive),–
CC[C@H]1CN2CCc3cc(OC)c(OC)cc3[C@@H]2C[C@@H]1C[C@H]1NCCc2cc(OC)c(OC)cc21,–,inactive,–,inactive,–,55.1 µM (active),15.5 nM (active) and 42.5 nM (active),–,–,–,–
Oc1c(Cl)cc(Cl)cc1Sc1cc(Cl)cc(Cl)c1O,inactive,–,inactive,inactive and 27.5 µM (active),inactive,49.1 µM (active) and 43.6 µM (active) and inactive,–,–,–,-60.8% (inactive) and -52.2% (inactive) and -57.2% (inactive),-52.3% (inactive)
OCCOCCN1CCN(C(c2ccccc2)c2ccc(Cl)cc2)CC1 (stereo not given),–,125 µM (active) and inactive,48.3 µM (active) and inactive,inactive,48.3 µM (active) and inactive,54.2 µM (active) and inactive,6.08 µM (active) and inactive,–,–,–,–
COc1ccc(CCN(C)CCCC(C#N)(c2ccc(OC)c(OC)c2)C(C)C)cc1OC (stereo not given),–,inactive,–,inactive,–,inactive,–,–,–,–,–
C=CC(=O)OCCCCCCOC(=O)C=C,114 µM (active),–,inactive and 43.6 µM (active),inactive,inactive,54.9 µM (active),49 µM (active),–,inactive,-0.87% (active) and -57.5% (active),–
CCc1cc(C(C)(C)C)c(O)c(C(C)(C)C)c1,–,–,inactive,inactive,inactive,21.9 µM (active),inactive,–,–,–,–
